High-throughput results: PubChem, National Center for Advancing Translational Sciences (NCATS)
Only some compounds are listed: those with a hit (about 19% of all), similar ones and a draw of the others.
DT40 TDP1 CPT – growth inhibition of DT40 Tdp1-/-;hTDP1 cells with camptothecin (screen for TDP1 inhibitors); chicken DT40 Tdp1-/-;hTDP1 cells + 20 nM CPT, ATP luminescence, 48 h; Potency, µM (doses to about 46.2 µM), for the others: top-dose activity change, negative = growth inhibition, hits mostly inhibitors; 12% of 420,000 active; AID 686979; further: nearly all actives have a fitted effect of over 55% in size
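Chicken DT40 Tdp1-/- cells stably complemented with human TDP1 were seeded at 400 cells/well in medium containing 20 nM camptothecin, exposed to pin-transferred compounds, and grown at 37 °C for at least 48 hr. Viability was read as ATP luminescence.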
TDP1 cell noCPT – qHTS for Inhibitors of human tyrosyl-DNA phosphodiesterase 1 (TDP1): qHTS in cells in absence of CPT; DT40 Tdp1-/- hTDP1 cells, no CPT, ATP luminescence, 48 h; Potency, µM (series often up to 46.2 µM), without a hit: at the top dose activity change, negative = growth inhibition, actives largely listed as inhibitors; 15% of 420,000 active; AID 686978, 2013; further: nearly all actives have a fitted effect of over 55% in size
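DT40 Tdp1-/-;hTDP1 cells, no CPT (DMSO vehicle only), 400 cells/well; compounds pin-transferred; ≥48 hr, 37 °C; CellTiter-Glo 30 min RT dark, luminescence read.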
HT1080 IDH1KD tx – kills HT-1080 cells with IDH1 knockdown; AID 686971; Potency, µM (titrated, usually from 46.1 µM), for inactives: top-dose activity, negative = toxicity, actives largely listed as cytotoxic; HT-1080 IDH1 knockdown viability, ATP luminescence, 48 h; 2% of 360,000 active;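 further: 0% = DMSO wells and -100% = cell-free medium wells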
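Viability of IDH1-knockdown HT-1080 fibrosarcoma cells was assessed by CellTiter-Glo after 48 h at 37 °C with titrated compound; concentration-effect curves were classified by fit quality and response size.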
KB-3-1 cytotox – kills parental KB-3-1 adenocarcinoma cells; Potency, µM (top dose mostly 46.1 µM), most hits filed as cytotoxic; KB-3-1 viability, CellTiter-Glo ATP luminescence, 72 h; 1.4% of 400,000 active; further: nearly all actives have a fitted effect of over 60% in size
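Cells are dispensed, compounds pinned in, plates held at 37 °C for 72 h, then CellTiter-Glo is added and luminescence read after 10 minutes. Cell line: parental KB-3-1 in phenol-red-free DMEM, 10% FBS.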
KB-V1 cytotox – KB-V1 MDR subline cytotoxicity; KB-V1 MDR cells viability, CellTiter-Glo, 72 h; Potency, µM (top dose mostly 46.1 µM), hits mostly cytotoxic; 3.4% of 400,000 active; AID 1347076; further: nearly all actives have a fitted effect of over 60% in size
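Luminescent ATP read-out (CellTiter-Glo, 10 min) measures survival of drug-selected KB-V1 MDR cells after 72 h, 37 degrees C compound exposure. Medium: phenol-red-free DMEM, 10% FBS. Values from fitted concentration-response curves.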
HT1080-NT tox – kills 2HG-producing HT-1080-NT fibrosarcoma cells. 1.6% of 360,000 active. HT-1080-NT fibrosarcoma viability, CellTiter-Glo ATP luminescence, 48 h. Potency, µM (top dose mostly 46.1 µM), without a hit: top-dose activity, negative = less viability, usual class: cytotoxic. AID 686970;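 further: NT is the 2HG producing partner of a matched IDH1 knockdown line; 0% = DMSO-treated cells and -100% = media-only wells without cells; nearly all actives have a fitted effect of over 55% in size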
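HT-1080-NT fibrosarcoma cells (2HG-overproducing), 750 cells/well in RPMI with 5% FBS, dosed after 2 h and incubated 48 h at 37C. CellTiter-Glo luminescence normalized to DMSO and no-cell wells; concentration-response curves fitted and classed.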
An asterisk follows results filed as active; i = inactive; ? = inconclusive; . = no result given; [ ] = another dose, or the depositor's remark. The call rests on the fitted dose curve; in most records, active means well fitted curve in the direction sought with a large enough effect; inconclusive means small, poorly fitted or top-dose-only effect, or another doubt; inactive means no such curve, though single readings can be large; an effect the other way counts as inactive or inconclusive. Unless noted, on the % scale 0 is the no-effect control and ±100 the full control effect; potency means the concentration at half of the fitted maximal effect.

SMILES	DT40 TDP1 CPT	TDP1 cell noCPT	HT1080 IDH1KD tx	KB-3-1 cytotox	KB-V1 cytotox	HT1080-NT tox
CCc1ccc(NC(=O)NCCc2c(C)nn(C)c2C)cc1	-5%	?	.	i	i	.
CS(=O)(=O)N1CCN(C(=O)CCc2ccccc2)CC1	5%	1%	11%	i	i	2%
COc1cc(CN(C)Cc2cccc3ccccc23)cc([N+](=O)[O-])c1O	1%	-28%	-1%	i	?	1%
COc1cccc(NC(=O)C2CCN(S(=O)(=O)c3ccc(N4CCCC4=O)cc3)CC2)c1	15µM*	?	-14%	?	i	0%
O=C(Nc1ccccc1Cl)c1ccc2c(c1)N(Cc1ccc(F)cc1)C(=O)CS2=O (stereo not given)	16µM*	?	4%	i	i	-1%
COc1cccc(C2(O)CCN(C(=O)c3cccs3)CC2)c1	6%	-7%	1%	i	i	4%
O=S(c1ccccc1O)S(=O)c1ccccc1O (stereo not given)	5.8µM*	5.2µM*	?	i	i	?
CCN1CCN(c2ccc(N3CCN(S(=O)(=O)c4ccc(C)c([N+](=O)[O-])c4)CC3)nn2)CC1	?	?	0%	i	i	-3%
CSc1ccccc1NC(=O)CSc1cccc[n+]1[O-]	20%	-1%	-4%	i	i	-1%
Cc1ccc(C2(C)NC(=O)N(CC(=O)Nc3ccc(S(=O)(=O)Nc4nccs4)cc3)C2=O)cc1 (stereo not given)	14%	4%	3%	i	i	2%
CC1CC(C)(C)CC2(C1)NC(=O)N(CC(=O)N(Cc1ccccc1)c1ccccc1)C2=O (stereo not given)	?	?	?	i	i	?
N#CC1=C2SCN(C3CCCCC3)CN2C(=O)CC1c1ccc(Cl)cc1 (stereo not given)	4.6µM*	?	.	i	i	.
CC(C(=O)O)C1CCC2C3CC=C4CC(O)CC[C@@]4(C)C3CC[C@]12C (stereo not given in full)	2%	0%	.	.	.	.
CCCc1nnc(NC(=O)CCC(=O)N2CCC(Cc3ccccc3)CC2)s1	26µM*	21µM*	-3%	i	i	-5%
COCCNC(=O)CN(C(=O)CCC(=O)Nc1ccccn1)c1cc(C)ccc1C	1%	2%	8%	i	i	5%
CN(Cc1ccc(F)cc1)C(=O)c1cc(S(=O)(=O)N2CCCCC2)ccc1N1CCOCC1	?	16µM*	-12%	i	i	-14%
Cc1cc(S(=O)(=O)Nc2cccc(Cl)c2)c(C)s1	-22%	-23%	-9%	i	i	-8%
Oc1cc(-n2cccn2)c(O)cc1-n1cccn1	5.8µM*	4.1µM*	8%	i	i	1%
CC1Sc2ccc(C(=O)NCc3ccccn3)cc2NC1=O (stereo not given)	0.82µM*	0.65µM*	.	i	i	.
CCOC(=O)N1CCN(C(=O)C[C@@H]2C[C@@]3(C(=O)OC)CC(C)(C)CC=C3N(CCc3ccc(OC)c(OC)c3)C2=O)CC1	?	16µM*	9%	i	?	7%
CCN(c1cccc(C)c1)S(=O)(=O)c1cccc(C(=O)O)c1	-2%	6%	5%	i	i	10%
O=C(OCC(=O)N1CCc2ccccc21)c1n[nH]c(=O)c2ccccc12	-11%	2%	-2%	i	i	6%
CCc1cc2cc(C)ccc2nc1SCC(=O)Nc1cc(C)on1	7%	-1%	-21%	i	9.2µM*	-1%
COC(=O)c1cccc(N2C(=O)C[C@](Sc3ccc(C)cc3)(C(=O)OC)[C@H]2c2ccccc2)c1	?	23µM*	?	i	?	?
O=C(C(=O)N1CCC(Cc2ccccc2)CC1)c1ccccc1	?	16µM*	4%	i	?	1%
SMILES	DT40 TDP1 CPT	TDP1 cell noCPT	HT1080 IDH1KD tx	KB-3-1 cytotox	KB-V1 cytotox	HT1080-NT tox
C/C(=N\NC(=O)c1c(C)nc2ccccn12)c1ccco1	11%	4%	21%	i	i	-15%
Cc1oc(-c2cccc(NC(=O)C3CCCN(C)C3)c2)nc1CNC(=O)c1coc2c1C(=O)CCC2 (stereo not given)	4%[9.04 µM]	16µM*	.	.	.	.
CC(C)(C)OC(=O)N1CCC(c2c(C(=O)NCCN3CCc4ccccc4C3)cnn2-c2ccc(F)cc2)CC1	?	?	.	i	i	.
O=C(c1cc(Sc2ccc(Cl)cc2)nc2ccccc12)N1CCN(c2ccccn2)CC1	?	?	-25%	i	?	?
Cc1ccccc1/C(=N\S(=O)(=O)c1ccc(Br)cc1)Nc1ccccc1	?	15µM*	-14%	i	?	-18%
CCN(CC)CCNC(=O)c1ccc(-c2nc(CS(=O)(=O)c3ccc(C)cc3)c(C)o2)cc1	-10%	-19%	.	i	i	.
CN(c1cccc(Cl)c1)S(=O)(=O)c1cccc(C(=O)Nc2ccc3c(c2)CCC3)c1	23µM*	12µM*	-18%	i	?	-11%
O=C(CN1CCOCC1)N/N=C/c1c(O)ccc2ccccc12	7.3µM*	9.2µM*	?	?	i	?
Cc1cc(NC(=O)CSc2nc3ccccc3c(=O)n2C2CCCC2)no1	1µM*	0.92µM*	1.8µM*	?	1.3µM*	?
O=c1c(S(=O)(=O)c2ccccc2)cn(Cc2ccc(F)cc2)c2cc(N3CCOCC3)c(F)cc12	21µM*	15µM*	.	i	i	.
COC(=O)CN1C(=O)CSc2ccc(S(=O)(=O)Nc3cccc(C)c3)cc21	?	23µM*	.	.	.	.
COc1ccc(CN2CCOc3ccc(CN4CCC(Oc5cccnc5)CC4)cc3C2)cc1	21µM*	-29%	.	.	.	.
O=S1OCCN1c1ccccc1 (stereo not given)	-13%	-7%	19%	i	i	-6%
CC(=O)C1=C(O)CC(c2ccccc2)CC1=NCCc1c(C)[nH]c2ccc(C)cc12 (stereo not given)	?	?	-2%	i	i	-3%
